PubChem BioAssay AID602475 (National Center for Advancing Translational Sciences (NCATS), 2012)
Results filed as inconclusive are left out. Where a call stands in place of a potency, no number is given. The source made the active and inactive calls. Calls follow the shape of the dose curve; as a rule, active = well fitted inhibition curve with a large enough effect; inconclusive = small, poorly fitted or top-dose-only effect; inactive = no such curve, though single readings can be large or run the other way.

Molecular target: Luciferin 4-monooxygenase (Photinus pyralis) (UniProt P08659)
Test: FLuc inhibitory activity for the follow-up compounds in a biochemical assay with an in-house formulation of detection reagent
Conditions: purified FLuc, luminescence; series mostly up to 25.6 µM
Text: NCGC Assay Overview: Firefly (Photinus pyralis) luciferase is one of the most commonly used transcriptional reporters. It is considered one of the more dynamically responsive reporters - that is, responsive to changes in reporter transcription - as it requires no post-translational modifications and is enzymatically active directly after protein synthesis (Wood, 1998). With no endogenous expression in mammalian cells and without the requirement of external excitation, it offers very little background signal, thus generally providing excellent signal to background for most assays. Previous profiling work to determine the prevalence of compounds that affect FLuc enzymatic activity (PubChem AID 411) identified that ~3% of the MLSMR library (then at ~72K) inhibited FLuc (Auld et al., 2008). […] Of the compounds identified in this profile that inhibited FLuc, 151 compounds were selected for further analysis, in an effort to better understand their mode of inhibiting FLuc. The assay described here was to determine the activity of the compounds in a FLuc assay that used an in-house formulation of detection reagent.
NCGC Assay Protocol Summary: Reagents: 300mM Tris-HCl, 300mM Trizma base, 300mM MgCl, 1% Triton-X100, 5mM DTT, 500uM Coenzyme A trilithium salt (Sigma #C3019),450uM ATP (Sigma #A7699), 1mM D-luciferin sodium salt monohydrate (Biosynth #L8240); 10nM P. pyralis luciferase (Sigma #L9506) Control compounds used were two known firefly luciferase inhibitors (3-(5-(3-chlorophenyl)-1,2,4-oxadiazol-3-yl)benzoic acid and 5-(2-fluorophenyl)-3-phenyl-1,2,4-oxadiazole), and DMSO. Assay Summary: Six microliters of buffer containing firefly luciferase (final concentrations: 50mM Tris acetate, 10nM P. pyralis luciferase) are dispensed into each well of a Greiner white, solid-bottom 1536-well format plate using a flying reagent dispenser (FRD). These assay plates were then treated with 23nL of compound or DMSO using a Kalypsys pin tool, which allows for delivery of a 12-point intraplate titration of each compound to the assay plate (quantitative HTS), with final compound concentrations ranging from approximately ~25uM to 0.1nM. Three microliters of 3X in-house detection reagent was then delivered by FRD to each well (final concentrations in assay: 300mM Tris-HCl, 300mM Trizma base, 300mM MgCl, 1% Triton-X100, 5mM DTT, 500uM Coenzyme A trilithium salt, 450uM ATP, 1mM D-luciferin sodium salt monohydrate). Luciferase activity was then measured using a ViewLux CCD imager (PerkinElmer), with an average exposure time of 2-30 seconds (2X binning, medium/high gain).

Luciferin 4-monooxygenase (Photinus pyralis), sequence (P08659 whole entry, looked up): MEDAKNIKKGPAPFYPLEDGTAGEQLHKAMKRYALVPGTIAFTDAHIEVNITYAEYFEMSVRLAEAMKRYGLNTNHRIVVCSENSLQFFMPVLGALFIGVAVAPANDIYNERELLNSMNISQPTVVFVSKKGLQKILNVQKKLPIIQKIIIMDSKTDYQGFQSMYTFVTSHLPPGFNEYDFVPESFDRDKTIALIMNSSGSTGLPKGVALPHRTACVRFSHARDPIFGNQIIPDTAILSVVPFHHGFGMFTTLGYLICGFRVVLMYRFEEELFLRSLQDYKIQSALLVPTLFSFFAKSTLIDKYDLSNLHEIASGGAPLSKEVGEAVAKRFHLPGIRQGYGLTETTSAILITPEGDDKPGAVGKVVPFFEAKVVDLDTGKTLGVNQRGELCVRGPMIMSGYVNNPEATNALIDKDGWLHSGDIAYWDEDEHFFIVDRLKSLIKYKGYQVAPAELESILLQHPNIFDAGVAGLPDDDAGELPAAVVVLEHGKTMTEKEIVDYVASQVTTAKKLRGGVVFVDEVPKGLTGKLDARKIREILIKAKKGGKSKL

| SMILES | Potency |
| --- | --- |
| O=C(O)c1cccc(NC(=O)c2ccc(Cl)c(S(=O)(=O)N3CCCCCC3)c2)c1 | inactive |
| Cc1c(NC(=O)C(C)(C)C)cccc1-c1nc2ccccc2s1 | inactive |
| COc1ccc2nc(NC(=O)CCc3ccc(OC)c(OC)c3)sc2c1 | inactive |
| O=C(O)c1ccc(NC(=O)c2cccc(C(=O)Nc3ccc(C(=O)O)cc3)c2)cc1 | inactive |
| Cc1ccc(C(=O)Nc2ccc(C(=O)O)cc2)cc1S(=O)(=O)NCc1ccccc1 | inactive |
| Cc1ccccc1C(=O)Nc1cccc(C(=O)Nc2ccccc2C(=O)O)c1 | inactive |
| COc1ccc(Br)cc1C(=O)Nc1ccc(C(=O)O)cc1 | inactive |
| Nc1ccc(-c2nc3ccc(C(=O)O)cc3s2)cc1 | 5.51 µM (active) |
| COc1cccc(-c2nc3ccccc3s2)c1 | 7.79 µM (active) |
| COc1ccc(C(=O)Nc2ccccc2C(=O)Nc2ccccc2C(=O)O)cc1 | inactive |
| COc1cc(OC)cc(C(=O)Nc2ccccc2-c2nc3ccccc3s2)c1 | inactive |
| O=C(Nc1ccccc1C(=O)O)c1ccc(NC(=O)C2CC2)cc1 | 7.79 µM (active) |
| COc1ccc2nc(NC(=O)C3CCN(S(=O)(=O)c4cccnc4)CC3)sc2c1 | inactive |
| O=C(O)c1ccc(NC(=O)c2ccccc2NC(=O)c2cccc(Br)c2)cc1 | inactive |
| O=C(O)c1cccc(NC(=O)c2ccccc2NC(=O)c2ccco2)c1 | inactive |
| Nc1ccc2nc(-c3ccc(O)cc3)sc2c1 | 6.19 µM (active) |
| COc1cc(OC)cc(-c2nc3ccccc3s2)c1 | inactive |
| CN=c1scc(-c2ccccc2F)n1/N=C/c1ccc[nH]1 | 0.123 µM (active) |
| Cc1c(NC(=O)c2cccs2)cccc1-c1nc2ccccc2s1 | inactive |
| Cc1ccc2nc(-c3ccc(NC(=O)CN4CCN(C(=O)c5ccco5)CC4)cc3)sc2c1 | 2.46 µM (active) |

| SMILES | Potency |
| --- | --- |
| O=C(Nc1ccccc1-c1nc2ccccc2s1)c1cccnc1 | inactive |
| Cn1c(N/N=C/c2cc3ccccc3nc2Cl)nc2ccccc21 | inactive |
| Cc1ccc(C(=O)O/N=C(\N)c2ccccn2)cc1 | 0.0619 µM (active) |
| O=C(Nc1ccccc1C(=O)O)c1ccc(NC(=O)C2CCCCC2)cc1 | inactive |
| O=C(Nc1ccccc1C(=O)O)c1cccc(NC(=O)c2ccccc2Br)c1 | inactive |
| O=C(O)c1ccc(NC(=O)c2ccccc2NC(=O)c2ccccc2Cl)cc1 | inactive |
| O=C(Nc1c(Cl)cc(Cl)cc1-c1nc2ccccc2s1)c1ccc(Br)o1 | 13.8 µM (active) |
| CCOC(=O)N1CCN(CC(=O)Nc2nc3ccc(OC)cc3s2)CC1 | inactive |
| O=C(Nc1ccccc1C(=O)O)c1cc(S(=O)(=O)Nc2ccccc2)ccc1Cl | inactive |
| O=C(O)c1ccc(NC(=O)c2cc(S(=O)(=O)N3CCCCC3)c(Cl)cc2Cl)cc1 | inactive |
| O=C(O)c1cccc(NC(=O)c2cccc(S(=O)(=O)N3CCCCC3)c2)c1 | inactive |
| CC(C)c1ccc(-c2nc3ccccc3s2)cc1 | 0.098 µM (active) |
| O=C(O)c1cccc(NC(=O)c2cccc(NC(=O)C3CCCO3)c2)c1 (stereo not given) | inactive |
| CCn1c(C)nc2cc(-c3nc4n(n3)Cc3ccccc3-4)ccc21 | 0.155 µM (active) |
| Cc1ccc(S(=O)(=O)N2CCOCC2)cc1C(=O)Nc1ccccc1C(=O)O | inactive |
| Cc1cccc(NS(=O)(=O)c2cccc(C(=O)Nc3cccc(C(=O)O)c3)c2)c1 | inactive |
| O=C(Nc1ccccc1C(=O)O)c1cc(S(=O)(=O)Nc2cccc(F)c2)ccc1Cl | inactive |
| c1ccc2sc(-c3ccc4c(c3)OCO4)nc2c1 | 4.91 µM (active) |
| O=C(Nc1ccccc1C(=O)O)c1cccc(NC(=O)c2ccc(Br)o2)c1 | inactive |
| Cc1ccc(C(=O)Nc2cccc(C(=O)O)c2)cc1 | 13.8 µM (active) |
